Assay in all cases: log2 ratio of Biotin-Ahx-Ub-VS probe labelling (fragment/DMSO); higher = less target engagement (more negative = stronger competition), active = hit call of the paper (q ≤ 0.05, log2 ratio ≤ -1)
What all share (details): compound concentration: 200 uM; treatment time: 3 h

The target in test [1] is T1, OTUD6B (UniProt Q8N6M0).
T1 sequence (whole entry): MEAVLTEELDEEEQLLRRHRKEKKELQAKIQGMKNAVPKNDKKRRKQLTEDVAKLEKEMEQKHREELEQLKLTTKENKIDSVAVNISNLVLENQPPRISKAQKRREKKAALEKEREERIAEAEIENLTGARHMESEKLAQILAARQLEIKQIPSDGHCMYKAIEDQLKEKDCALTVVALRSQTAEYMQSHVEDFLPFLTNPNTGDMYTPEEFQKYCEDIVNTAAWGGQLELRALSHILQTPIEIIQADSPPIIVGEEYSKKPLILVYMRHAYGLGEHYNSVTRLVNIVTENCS
In outline:
(§1)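 Labelled DUBs were enriched with NeutrAvidin, digested with LysC and trypsin, and run by diaPASEF LC-MS/MS. The labelling used Biotin-Ahx-Ub-VS at 0.5 µM final for 1 h on HEK293T lysate (495 µg per sample) previously treated in triplicate with fragment at 200 µM or vehicle for 3 h. Values are average log2 fragment/vehicle ratios by unpaired t-test on global-median-normalised Spectronaut quantities of proteins with ≥2 unique peptides.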

Test [2] has as its target T2, OTUD7B (UniProt Q6GQQ9).
T2 sequence (whole entry): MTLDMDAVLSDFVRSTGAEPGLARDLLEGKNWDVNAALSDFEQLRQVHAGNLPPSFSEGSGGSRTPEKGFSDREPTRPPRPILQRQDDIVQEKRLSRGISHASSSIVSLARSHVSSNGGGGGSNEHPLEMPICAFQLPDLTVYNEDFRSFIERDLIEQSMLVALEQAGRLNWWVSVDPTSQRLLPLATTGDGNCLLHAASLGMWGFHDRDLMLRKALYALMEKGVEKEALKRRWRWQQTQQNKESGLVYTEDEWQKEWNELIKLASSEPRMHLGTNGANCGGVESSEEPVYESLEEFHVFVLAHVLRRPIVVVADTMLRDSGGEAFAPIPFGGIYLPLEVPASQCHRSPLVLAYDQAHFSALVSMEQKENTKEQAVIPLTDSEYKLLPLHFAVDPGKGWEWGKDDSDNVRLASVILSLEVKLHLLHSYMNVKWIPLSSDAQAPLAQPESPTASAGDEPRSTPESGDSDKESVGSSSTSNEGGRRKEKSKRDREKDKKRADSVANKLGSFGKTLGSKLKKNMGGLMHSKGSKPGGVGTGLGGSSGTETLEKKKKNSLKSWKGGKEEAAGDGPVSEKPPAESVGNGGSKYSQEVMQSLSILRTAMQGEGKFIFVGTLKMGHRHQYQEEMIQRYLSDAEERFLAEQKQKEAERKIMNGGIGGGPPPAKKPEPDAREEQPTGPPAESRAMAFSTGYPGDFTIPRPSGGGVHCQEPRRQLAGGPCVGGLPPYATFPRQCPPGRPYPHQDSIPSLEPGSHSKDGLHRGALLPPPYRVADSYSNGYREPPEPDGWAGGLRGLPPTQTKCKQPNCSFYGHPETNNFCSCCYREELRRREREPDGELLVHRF
In outline: as §1

Test [3] concerns the target PRPF8 (UniProt Q6P2Q9). In outline:
as §1

The target of test [4] is T3, PSMD7 (UniProt P51665).
T3 sequence (whole entry): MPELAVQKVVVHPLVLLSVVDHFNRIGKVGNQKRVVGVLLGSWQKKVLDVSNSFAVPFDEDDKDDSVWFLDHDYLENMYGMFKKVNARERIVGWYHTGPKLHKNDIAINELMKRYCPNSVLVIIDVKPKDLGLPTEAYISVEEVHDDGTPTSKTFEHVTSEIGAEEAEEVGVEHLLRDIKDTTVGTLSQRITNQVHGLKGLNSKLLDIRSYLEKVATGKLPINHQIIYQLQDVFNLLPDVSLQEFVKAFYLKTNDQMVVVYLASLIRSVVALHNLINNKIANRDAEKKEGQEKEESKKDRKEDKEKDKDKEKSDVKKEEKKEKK
In outline: as §1

The target in test [5] is UCHL1 (UniProt P09936). In outline:
as §1

The target in test [6] is T4, UCHL3 (UniProt P15374).
T4 sequence (whole entry): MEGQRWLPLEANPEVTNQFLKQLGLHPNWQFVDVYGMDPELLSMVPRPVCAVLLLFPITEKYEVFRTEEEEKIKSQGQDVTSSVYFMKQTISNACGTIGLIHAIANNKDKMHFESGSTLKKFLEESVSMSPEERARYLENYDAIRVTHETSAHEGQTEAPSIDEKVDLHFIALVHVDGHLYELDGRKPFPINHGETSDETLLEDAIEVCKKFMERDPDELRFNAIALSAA
In outline: as §1

Test [7] addresses T5, UCHL5 (UniProt Q9Y5K5).
T5 sequence (whole entry): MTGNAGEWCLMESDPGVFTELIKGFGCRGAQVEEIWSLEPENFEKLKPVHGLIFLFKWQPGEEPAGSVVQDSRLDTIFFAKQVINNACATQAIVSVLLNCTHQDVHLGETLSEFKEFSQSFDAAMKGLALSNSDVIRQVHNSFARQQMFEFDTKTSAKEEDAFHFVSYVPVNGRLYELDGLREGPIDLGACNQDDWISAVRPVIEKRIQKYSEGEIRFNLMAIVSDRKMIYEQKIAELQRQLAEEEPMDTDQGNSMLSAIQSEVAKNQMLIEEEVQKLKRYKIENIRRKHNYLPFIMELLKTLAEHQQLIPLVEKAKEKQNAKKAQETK
The essentials: as §1

Test [8] has as its target USP10 (UniProt Q14694). In outline: as §1
The target in test [9] is T6, USP15 (UniProt Q9Y4E8).
T6 sequence (whole entry): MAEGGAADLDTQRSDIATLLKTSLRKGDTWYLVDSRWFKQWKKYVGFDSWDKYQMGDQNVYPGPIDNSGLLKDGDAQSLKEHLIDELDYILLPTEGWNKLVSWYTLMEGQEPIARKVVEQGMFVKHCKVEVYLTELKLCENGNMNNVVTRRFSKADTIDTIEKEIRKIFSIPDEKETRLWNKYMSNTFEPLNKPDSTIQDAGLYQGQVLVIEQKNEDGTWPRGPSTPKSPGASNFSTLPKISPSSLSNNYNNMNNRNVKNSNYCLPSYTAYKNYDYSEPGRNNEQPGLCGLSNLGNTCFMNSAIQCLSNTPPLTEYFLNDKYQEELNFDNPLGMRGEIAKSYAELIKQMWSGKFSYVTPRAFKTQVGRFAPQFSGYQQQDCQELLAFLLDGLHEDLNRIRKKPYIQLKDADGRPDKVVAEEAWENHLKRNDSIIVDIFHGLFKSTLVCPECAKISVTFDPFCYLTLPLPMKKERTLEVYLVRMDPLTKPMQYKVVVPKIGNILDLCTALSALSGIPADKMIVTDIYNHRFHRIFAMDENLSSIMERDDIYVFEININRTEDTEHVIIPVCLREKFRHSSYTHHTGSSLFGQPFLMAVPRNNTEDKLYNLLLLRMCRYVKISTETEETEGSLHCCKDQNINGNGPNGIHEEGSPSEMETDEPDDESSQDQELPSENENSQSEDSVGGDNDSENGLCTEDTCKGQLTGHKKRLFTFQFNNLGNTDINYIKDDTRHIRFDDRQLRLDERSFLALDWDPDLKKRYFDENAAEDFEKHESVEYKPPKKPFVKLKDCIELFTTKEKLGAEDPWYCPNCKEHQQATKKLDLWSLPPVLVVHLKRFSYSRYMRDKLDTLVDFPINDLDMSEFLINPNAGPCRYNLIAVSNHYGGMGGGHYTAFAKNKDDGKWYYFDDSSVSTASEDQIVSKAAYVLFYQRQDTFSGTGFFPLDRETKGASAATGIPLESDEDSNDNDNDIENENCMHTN
The essentials:
as §1

Values without a mark were called inactive.

Chain of USP10 (Q14694 whole entry): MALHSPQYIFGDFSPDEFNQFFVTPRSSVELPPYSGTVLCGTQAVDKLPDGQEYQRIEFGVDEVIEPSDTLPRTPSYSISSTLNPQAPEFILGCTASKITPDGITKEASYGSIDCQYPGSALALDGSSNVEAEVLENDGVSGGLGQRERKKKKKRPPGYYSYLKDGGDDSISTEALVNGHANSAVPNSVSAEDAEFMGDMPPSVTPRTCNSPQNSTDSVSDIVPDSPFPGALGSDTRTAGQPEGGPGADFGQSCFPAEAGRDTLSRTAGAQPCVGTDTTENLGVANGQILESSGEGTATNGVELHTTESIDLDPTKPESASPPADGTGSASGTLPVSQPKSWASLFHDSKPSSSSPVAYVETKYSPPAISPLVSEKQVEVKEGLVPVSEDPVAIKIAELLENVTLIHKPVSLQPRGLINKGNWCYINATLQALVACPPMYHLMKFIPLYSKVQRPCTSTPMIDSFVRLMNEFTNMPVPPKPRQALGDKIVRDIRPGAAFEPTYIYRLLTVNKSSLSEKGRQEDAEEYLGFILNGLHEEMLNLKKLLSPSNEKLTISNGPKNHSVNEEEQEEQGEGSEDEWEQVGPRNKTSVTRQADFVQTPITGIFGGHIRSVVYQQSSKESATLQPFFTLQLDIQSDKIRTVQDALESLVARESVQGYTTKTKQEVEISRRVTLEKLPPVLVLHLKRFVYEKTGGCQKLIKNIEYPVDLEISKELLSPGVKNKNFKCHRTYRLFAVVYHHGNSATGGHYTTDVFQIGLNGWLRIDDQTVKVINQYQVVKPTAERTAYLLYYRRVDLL
Chain of UCHL1 (P09936 whole entry, looked up): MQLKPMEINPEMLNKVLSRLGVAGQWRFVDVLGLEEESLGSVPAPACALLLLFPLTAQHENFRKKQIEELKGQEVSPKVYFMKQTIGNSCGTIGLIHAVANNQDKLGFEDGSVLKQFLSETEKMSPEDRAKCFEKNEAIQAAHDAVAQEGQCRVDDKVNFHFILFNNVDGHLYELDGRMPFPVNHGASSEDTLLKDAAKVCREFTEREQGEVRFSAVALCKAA

As for `NC(=O)C1CCCN(C(=O)CCl)C1` (centres undefined), the “log2 ratio of Biotin-Ahx-Ub-VS probe labelling” value in test [1] was 0.0096; in test [2] it was -0.633; in test [3], 0.0408; in test [4], -0.26; in test [5] it was -1.4 (active); in test [6], 0.133. The “log2 ratio of Biotin-Ahx-Ub-VS probe labelling” value in [7] was 0.0623; in test [8] it was -0.05; in test [9], -0.0343.

Source of the values: the supplement of paper PMC11732987, “Enantioselective OTUD7B fragment discovery through chemoproteomics screening and high-throughput optimisation” (Communications Chemistry, 2025).
